About 83,000 compounds went through this panel and 20% of them were active in at least one assay; those are over-represented in the sample as a whole.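 A percent growth of 40 corresponds to 60% growth inhibition; 0 means no net growth; -100 means all cells died. Active threshold: below 10.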 Calls of active or inactive are those of the source.

The test system of this test is OVCAR-3 ovarian. Description: NCI-60 one-dose screen, 48 h (100 = growth as untreated, 0 = no growth, -100 = all killed). Conditions: 10 µM unless noted. As for the experimental part:
Growth inhibition of the OVCAR-3 human tumor cell line is measured as a screen for anti-cancer activity. Cells are grown in 96 well plates and exposed to the test compound for 48 hours. Compounds are tested at a single concentration, which is 10^-5 M for most compounds. The reported endpoint is percent growth (GI% or GIPRCNT), where numbers from 0 - 100% represent growth inhibition, and numbers from -100% - 0 represent cell death. For example, a value of 40 represents 60% growth inhibition. A value of 0 means no net growth occurred over the course of the experiment. A value of -40 indicates 40% of cells at the beginning of the experiment died by the end of the experiment. A value of -100 means all cells are dead at the end of the experiment.
NCI-60 Human Tumor Cell Lines Screen was performed using the standard one-dose NCI protocol, which is described in more detail at https://dtp.cancer.gov/discovery_development/nci-60/default.htm.
Compounds with GIPRCNT values below 10 were considered active. Activity score was based on GIPRCNT using the following formula: […]
Score is 0 for GIPRCNT values of 100 or above, 50 for GIPRCNT values of 0, and 100 for GIPRCNT values of -100.
With `C=C1C(=O)O[C@H]2[C@H]1CC/C(COC(=O)/C=C\C(=O)O)=C\CC[C@@]1(C)O[C@@H]21`, the growth was 113% (inactive).
Next, `CCOc1ccc(-c2nonc2NC(=O)c2cccc(C)c2)cc1OCC`: 68.1% (inactive); `COc1ccc(C2=Nn3c(NN)nnc3SC2)cc1`: 111% (inactive).
On to `O=C1/C(=C\c2ccc[nH]2)c2ccccc2N1c1ccccc1`, for which the growth was 112% (inactive).
Regarding `COc1ccc(/C=C/C(=O)c2c(C)nc3ccccc3c2/C=C/c2ccccc2)c(OC)c1`, the growth was 84.8% (inactive).
On to `COc1cc2cc3c(=O)n4c(cc5cc(OC)ncc54)c(=O)n3c2cn1`, for which the growth was 109% (inactive).
The figure for `CC[C@H](C)[C@@H](C(=O)OC)n1cc(CNC(=O)[C@@H](Cc2ccccc2)NC(=O)OCc2ccccc2)nn1` is 115% (inactive); for `O=C(c1ccccc1)N(C(=S)NCCc1ccc(Cl)cc1)c1ccccc1` it is 98% (inactive); for `COc1cc(/C=C/C(=O)c2ccc(Cl)cc2)cc(CN2CCCCC2)c1O` it is 93.8% (inactive).
The figure for `O=C(/C=C/c1cccc(Cl)c1)OCc1ccc2cc1OCC#C/C=C\C#CCO2` is 116% (inactive).
Next, `COc1ccc(-c2cn3c(C(=O)Nc4ccccc4Cl)c(-c4ccccc4)c4c3n2CCCC4)cc1`: 84.1% (inactive).
In the case of `Cn1nc(C(C)(C)C)cc1NC(=O)Cc1ccc(/C=C2\C(=O)Nc3ccccc32)cc1`, the growth is 64.5% (inactive).
The figure for `COc1c(B(O)O)cccc1-c1nc2ccc3[nH]ncc3c2c2c1C1CCC2C1` (stereo not given) is 59% (inactive); for `OCCNc1nc(Nc2ccc(C3=NN(c4cc(Cl)cc(Cl)c4)C(c4ccc(C(F)(F)F)cc4)C3)cc2)nc(N2CCOCC2)n1` (stereo not given) it is 86.1% (inactive).
The figure for `COC(=O)/C(CCC=C(C)C)=C1\[C@@H](OC(C)=O)C[C@@]2(C)[C@H]1C[C@@H](O)[C@H]1[C@@]3(C)CC[C@H](NCCCNCCCCNCCCN)[C@@H](C)[C@@H]3CC[C@@]12C` is 83% (inactive); for `Cc1ccc(N=NC2C(=O)N(c3ccc(Cl)cc3)N(c3ccc(Cl)cc3)C2=O)cc1` it is 93.3% (inactive); for `O=C1C(Cl)=C(NCc2ccco2)C(=O)c2ccccc21` it is 84.6% (inactive).
Regarding `COc1ccc(-c2nc(N3CCN(C(=O)C4CCCCC4)CC3)c3c4c(sc3n2)CCCC4)cc1`, the growth is -38.3% (active).
Take `CN(O)c1nc(N(C)O)nc(N2CCOCC2)n1`: the growth is 5.41% (active).
As for `C=C(C)CCC(C)N1CCC(N2CCC(C(=O)NCCc3ccccc3)CC2)CC1` (stereo not given), the growth was -15.2% (active).
Next, `COc1ccc(/C(C#N)=C/c2nc3c(N4CCOCC4)nc(Cl)nc3n2C)cc1OC`: -86.1% (active); `COc1cccc(-c2nn(C)c3sc(C(=O)NCCN4CCN(c5ccccc5F)CC4)cc23)c1`: 64.9% (inactive).
On to `CN(CCc1ccccc1)C(=S)N(C(=O)c1ccc([N+](=O)[O-])cc1)c1ccc(Cl)cc1`, for which the growth was 83.5% (inactive).
For `CCCN1C(=O)N(CCC)C2C1NN=c1s/c(=C3\C(=O)N(C(C)C)c4ccccc43)c(=O)n12` (stereo not given), the growth is -15% (active).
In the case of `O=S(=O)(c1ccccc1)n1cc2c(c1-c1ccccc1)CCc1sc(Nc3ccccc3)nc1-2`, the growth is 72.5% (inactive).
Consider `O=CCCCC(O)C=O` (stereo not given), for which the growth was 109% (inactive).
On to `COc1ccc(C(=O)Nc2ccc3nc(N4CCCCC4)cc(C)c3c2)cc1OC`, for which the growth is 59.1% (inactive).
The figure for `CCOC(=O)c1sc(-c2ccc(OS(=O)(=O)c3ccc(Br)s3)c(C=O)c2)nc1C` is -1.81% (active); for `O=C1OC(c2ccccc2)(c2ccccc2)c2ccsc21` it is 100% (inactive).
The figure for `CN(C)CCCNCc1ccc(-c2ccc(F)c(Cl)c2)o1` is 34.3% (inactive); for `CC(C)c1ccc(S(=O)(=O)NC(=O)NC2CCCC2)cc1` it is 110% (inactive).
Next, `CCCCN1CCN(c2ccc3nc(-c4ccc5nc(-c6ccc(OCC)cc6)[nH]c5c4)[nH]c3c2)CC1`: -18% (active); `COc1cc(/C=C2\CN(C)C/C(=C\c3cc(CN4CCOCC4)c(O)c(OC)c3)C2=O)cc(CN2CCOCC2)c1O`: 22.2% (inactive).
For `CN1C(=O)N(C)C2Nn3c(s/c(=C\c4ccc(Cl)cc4Cl)c3=O)=NC21` (stereo not given), the growth was 30.7% (inactive).
The figure for `CCOC(=O)c1sc(-c2ccc(OS(=O)(=O)c3ccccc3[N+](=O)[O-])c(C=O)c2)nc1C` is 23.5% (inactive); for `Cc1ccc(S(=O)(=O)c2c(COC(=O)c3cccc(C)c3)c(-c3ccccc3)nn2C)cc1` it is -77.9% (active).
Next, `CCCC(=O)CC(C)=O.CCCC(=O)CC(C)=O.[Cu]`: 116% (inactive); `O=C(Cc1ccccc1)NC(c1ccc(Cl)cc1)c1c(O)ccc2ccccc12` (stereo not given): -22.9% (active); `O=C(/C=C/c1ccc(Cl)cc1)c1ccc(Nc2nc(NCCO)nc(Nc3ccc(Cl)cc3)n2)cc1`: 63.2% (inactive).
Next, `COc1ccc(C2C3=C(COC3=O)N(CCO)c3cc4c(cc32)OCCO4)cc1` (stereo not given): 50.4% (inactive).
